Structures can show the parent of a compound that is named as a salt.
Tested on: Vero E6 infected with SARS-CoV-2
Assay: inhibition of SARS-CoV-2 cytopathic effect; higher = more antiviral protection, active = above 15
Conditions: 48 h

Measured: inhibition of SARS-CoV-2 cytopathic effect

N=C(N)NS(=O)(=O)c1ccc(N)cc1 [sulfaguanidine]
inactive: 1 nM 1.47% | 8.33 nM 1.27% | 100 nM -0.35% | 833.33 nM 0.47% | 10000 nM 1.22%

CN(C)CC(=O)Nc1ccc2[nH]c(=O)c3ccccc3c2c1
inactive: 1 nM 1.34% | 8.33 nM 2.81% | 100 nM 1.23% | 833.33 nM 5.19% | 10000 nM 6.44%

CCOC(=O)c1ncn2c1[C@@H]1CCCN1C(=O)c1cc(OC)ccc1-2
inactive: 1 nM -0.88% | 8.33 nM 0.22% | 100 nM 0.35% | 833.33 nM -0.77% | 10000 nM 0.55%

CCOC(=O)[C@H](CCc1ccccc1)N[C@@H](C)C(=O)N1[C@H](C(=O)O)C[C@H]2CCCC[C@@H]21 [trandolapril]
inactive: 1 nM -1.1% | 8.33 nM -1.62% | 100 nM -0.26% | 833.33 nM -0.12% | 10000 nM 1.62%

CCN(CC)CCNC(=O)c1cc(S(C)(=O)=O)ccc1OC [tiapride]
inactive: 1 nM 1.6% | 8.33 nM -0.89% | 100 nM -0.61% | 833.33 nM 0.66% | 10000 nM 2.27%

O=c1cc(N2CCNCC2)oc2c(-c3ccccc3)cccc12
inactive: 1 nM 0.61% | 8.33 nM -3.07% | 100 nM -0.37% | 833.33 nM 0.12% | 10000 nM 1.5%

CN1CCN(CCCN2c3ccccc3Sc3ccc(Cl)cc32)CC1 [prochlorperazine]
inactive: 1 nM -0.92% | 8.33 nM 0.64% | 100 nM 0.48% | 833.33 nM -0.06% | 10000 nM 14.6%

c1ccc(Oc2cccnc2)cc1
inactive: 1 nM 2.35% | 8.33 nM 1.64% | 100 nM 1.02% | 833.33 nM 2.24% | 10000 nM 1.23%

COc1cccc2c1C(=O)c1c(O)c3c(c(O)c1C2=O)C[C@@](O)(C(=O)CO)C[C@@H]3O[C@H]1C[C@H](N)[C@@H](O)[C@H](C)O1 [Epirubicin Hydrochloride]
inactive: 1 nM 1.23% | 8.33 nM 1.09% | 100 nM 0.605% | 833.33 nM 1.46% | 10000 nM -4.63%

CCN1CCN(c2cc3c(cc2F)c(=O)c(C(=O)O)cn3C2CC2)CC1 [enrofloxacin]
inactive: 1 nM 2.85% | 8.33 nM 4.7% | 100 nM 2.54% | 833.33 nM 2.88% | 10000 nM 5.39%

Cc1ccccc1N1CCN(S(=O)(=O)C[C@]23CC[C@H](C[C@@H]2NC(=O)[C@@H](N)CCS(C)(=O)=O)C3(C)C)CC1
inactive: 1 nM 0.06% | 8.33 nM 2.09% | 100 nM 2.92% | 833.33 nM 1.11% | 10000 nM 0.11%

C[C@H](/C=C/[C@H](C)C(C)(C)O)[C@H]1CC[C@H]2/C(=C/C=C3C[C@@H](O)C[C@H](O)C3)CCC[C@]12C [paricalcitol]
inactive: 1 nM 0.83% | 8.33 nM 3.37% | 100 nM -0.2% | 833.33 nM 1.21% | 10000 nM -0.81%

Fc1ccc(-c2c3cccc(C(F)(F)F)c3nn2Cc2ccc(F)cc2Cl)cc1
inactive: 1 nM -0.96% | 8.33 nM -3.42% | 100 nM 2.69% | 833.33 nM -1.23% | 10000 nM 2.25%

COc1cc(N2CCN(C)CC2)ccc1Nc1nccc(-c2cn(C)c3cnccc23)n1
inactive: 1 nM 0.14% | 8.33 nM -0.24% | 100 nM 2.63% | 833.33 nM -0.7%
active: 10000 nM 40.7%

Cc1c(-c2ccnn2C)cc(C(=O)NCc2ccc(S(C)(=O)=O)cn2)c(=O)n1-c1cccc(C(F)(F)F)c1
inactive: 1 nM -2.24% | 8.33 nM -0.81% | 100 nM -0.79% | 833.33 nM -2.96% | 10000 nM -0.81%

CCCCCCCCCCC[C@@H](C[C@@H]1OC(=O)[C@H]1CCCCCC)OC(=O)[C@H](CC(C)C)NC=O [orlistat]
inactive: 1 nM 1.59% | 8.33 nM 3.04% | 100 nM 0.9% | 833.33 nM 2.31% | 10000 nM 1.43%

O=C(O)c1ccc(OCCn2ccnc2)cc1 [dazoxiben]
inactive: 1 nM 1.06% | 8.33 nM 2.92% | 100 nM 3.5% | 833.33 nM -0.21% | 10000 nM -0.65%

OCCN(CCO)c1nc(N2CCCCC2)c2nc(N(CCO)CCO)nc(N3CCCCC3)c2n1 [dipyridamole]
inactive: 1 nM -0.67% | 8.33 nM 1.83% | 100 nM 0.53% | 833.33 nM 0.2% | 10000 nM 4.52%

From the supplement of paper PMC13380429
